Molecules are shown by their SMILES. Inconclusive results are not listed. Entries that show only a call come without a potency. The source made the active and inactive calls. The call rests on the fitted dose curve; in most records, active means well fitted cell-killing curve with a large enough effect in the repeat runs; inconclusive means weak or mixed curves; inactive means no such curve, though single readings can be large or run the other way.
Potency means the concentration at half of the fitted maximal effect.

The experiment in a line: qHTS assay for identifying genotoxic compounds that show differential cytotoxicity against isogenic chicken DT40 cell lines with known DNA damage response pathways - Rad54/Ku70 mutant cell line (AID 743015). Further: nearly all actives have a fitted effect of over 60% in size. To be noted: DT40 Rad54/Ku70 mutant viability, CellTiter-Glo, 40 h; series mostly up to 66.8 µM. The text has this: National Center for Advancing Translational Sciences [NCATS]
NIH Chemical Genomics Center [NCGC]
U.S. Environmental Protection Agency [EPA]
National Institutes of Environmental Health Sciences [NIEHS]
National Toxicology Program [NTP]
U.S. Food and Drug Administration [FDA]
DNA repair pathways play a critical role in cellular homeostasis by repairing DNA damage induced by endogenous processes and xenobiotics. Isogenic chicken DT40 cell lines deficient in different DNA repair pathways can be used to identify genotoxic compounds and aid in characterizing the nature of the DNA damage induced. Two DNA repair-deficient cell lines with disrupted genes, Rad54/Ku70 or Rev3, were used to screen the Tox21 10K compound library. Possible genotoxicity was based on the presence of a significant increase in cytotoxicity in one or more of the DNA repair-deficient cell lines compared to that observed in the parental DNA repair-proficient cell line. CellTiter Glo viability assay (Promega, Madison, WI) was used to measure cell viability in these cells after compound treatment. This assay includes the data from the Rad54/Ku70 mutant cell line.
Tox21 Assay Protocol Summary:
300 DT40 mutant cells in 5 uL/well were dispensed into white, solid-bottom 1536-well plates using a Multidrop Combi (ThermoFisher Scientific, Waltham, MA) dispenser. After the assay plates were incubated at 37 C/5% CO2 for approximately 0.5 hour, 23 nL of compounds dissolved in DMSO, positive controls or DMSO only was transferred into the assay plate by a pintool work station (Kalypsys, San Diego, CA). The assay plates were incubated at 37 C/5% CO2 for 40 hours. After 5 uL per well of CellTiter-Glo reagent was added into each well of the assay plates, the plates were incubated for 30 min at room temperature and the luminescence intensity of the plates was measured using a ViewLux (PerkinElmer, Shelton, CT) plate reader.
On the technique in general: qHTS replaces the single test concentration by a dilution series.
In the case of `NC(=O)OCC(O)COc1ccc(Cl)cc1` (stereo not given), the Potency result is “inactive”.
With `CCCCC(C)(O)C/C=C/[C@H]1[C@H](O)CC(=O)[C@@H]1CCCCCCC(=O)OC` (stereo not given in full) the figure was 1.19 µM (active); with `CCCCCCCCCCCCCCCC(=O)OCCC1CCN(CCCN2c3ccccc3Sc3ccc(S(=O)(=O)N(C)C)cc32)CC1`, “inactive”.
For the molecule `CN[C@@H]1[C@@H](O)[C@@H](O[C@@H]2[C@@H](O)[C@H](OC3OC(CN)=CCC3N)[C@@H](N)C[C@H]2N)OC[C@]1(C)O` (stereo not given in full), the Potency result was “inactive”.
In the case of `CC1(C)S[C@@H]2[C@H](NC(=O)C(C(=O)Oc3ccc4c(c3)CCC4)c3ccccc3)C(=O)N2[C@H]1C(=O)O` (stereo not given in full), the Potency result is “inactive”.
`Cc1nnc(C(C)C)n1C1C[C@H]2CC[C@@H](C1)N2CC[C@H](NC(=O)C1CCC(F)(F)CC1)c1ccccc1` (stereo not given in full): the Potency result is “inactive”.
Regarding `OC[C@H]1O[C@@H](n2cnc3c2NC=NC[C@H]3O)C[C@@H]1O`, the Potency result was “inactive”.
Take `CC(C)(C)C(=O)OCOC(=O)[C@@H]1N2C(=O)[C@@H](N=CN3CCCCCC3)[C@H]2SC1(C)C`: the Potency entry was “inactive”.
With `COc1cc(C[C@@H]2NCCc3cc(O)c(O)cc32)cc(OC)c1OC`, the Potency result is “inactive”.
On to `CN1CCN(CCC=C2c3ccccc3Sc3ccc(S(=O)(=O)N(C)C)cc32)CC1`, for which the Potency is 16.8 µM (active).
In the case of `Cc1nc(NS(=O)(=O)c2ccc(N)cc2)nc(C)c1Br`, the Potency result is “inactive”.
In the case of `O=C1CCC(=O)N1CO`, the Potency entry was “inactive”.
On to `CC[C@@H]1/C=C(\C)C[C@H](C)C[C@H](OC)[C@H]2O[C@@](O)(C(=O)C(=O)N3CCCC[C@H]3C(=O)O[C@H](/C(C)=C/[C@@H]3CC[C@@H](Cl)[C@H](OC)C3)[C@H](C)[C@@H](O)CC1=O)[C@H](C)C[C@@H]2OC`, for which the Potency result is “inactive”.
Turning to `CCCC(=O)O[C@]1(C(=O)COC(C)=O)CC[C@H]2[C@@H]3C[C@H](F)C4=CC(=O)C=C[C@]4(C)[C@@]3(F)[C@@H](O)C[C@@]21C`, the Potency is 29.8 µM (active).
As for `Cc1ncc(COP(=O)(O)O)c(CN)c1O`, the Potency result was “inactive”.
In the case of `COc1ccc(CNCC(O)COc2ccc3[nH]c(=O)ccc3c2)cc1OC` (stereo not given), the Potency entry is “inactive”.
Take `COC(=O)[C@@H](N)CS`: the Potency entry was “inactive”.
With `CCCCCCOc1ccc(C(=N)N(CCCC)CCCC)c2ccccc12` the figure was 5.96 µM (active).
As to `S=C=Nc1ccc(N=C=S)cc1`, the Potency entry was “inactive”.
On to `COC(=O)CCC(=O)CN`, for which the Potency result was “inactive”.
For `CCCCCC(O)/C=C/C=O` (stereo not given) the value was “inactive”.
With `CCNC(=O)[C@@H]1CCCN1C(=O)[C@H](CCCN=C(N)N)NC(=O)[C@H](CC(C)C)NC(=O)[C@@H](CC(C)C)NC(=O)[C@H](Cc1ccc(O)cc1)NC(=O)[C@H](CO)NC(=O)[C@H](Cc1c[nH]c2ccccc12)NC(=O)[C@H](Cc1cnc[nH]1)NC(=O)[C@@H]1CCC(=O)N1` the entry was “inactive”; with `C=CCOc1ccc(CC(=O)O)cc1Cl`, “inactive”; with `CCCC(=O)Nc1ncnc2c1ncn2[C@@H]1O[C@@H]2COP(=O)(O)O[C@H]2[C@H]1OC(=O)CCC`, “inactive”.
On to `CO/N=C(\C(=O)N[C@@H]1C(=O)N2C(C(=O)O)=C(CSC(=O)c3ccco3)CS[C@H]12)c1csc(N)n1`, for which the Potency result was “inactive”.
In the case of `NC(=O)c1ccc[n+]([C@@H]2O[C@H](COP(=O)([O-])OP(=O)(O)OC[C@H]3O[C@@H](n4cnc5c(N)ncnc54)[C@H](O)[C@@H]3O)[C@@H](O)[C@H]2O)c1`, the Potency result was “inactive”.
`CCC(=O)O[C@]1(C(=O)CCl)[C@@H](C)C[C@H]2[C@@H]3C[C@H](F)C4=CC(=O)C=C[C@]4(C)[C@@]3(F)[C@@H](O)C[C@@]21C`: the Potency was 23.7 µM (active).
For `CCCCC[C@H](O)/C=C/[C@@H]1[C@H]2C/C(=C/CCCC(=O)O)O[C@H]2C[C@H]1O` the value was “inactive”; for `COc1ccc2cc([C@H](C)CO)ccc2c1`, “inactive”.
Consider `O=P(O)(O)OC(CO)CO`, for which the Potency result is “inactive”.
For `CC1=C(/C=C/C(C)=C/C=C/C(C)=C/C=C/C=C(C)/C=C/C=C(C)/C=C/C2=C(C)C[C@@H](O)CC2(C)C)C(C)(C)C[C@H](O)C1`, the Potency is 11.9 µM (active).
For the molecule `Cn1nnnc1SCC1=C(C(=O)O)N2C(=O)[C@@H](NC(=O)[C@H](OC=O)c3ccccc3)[C@H]2SC1`, the Potency entry was “inactive”.
For the molecule `O=C(O)CCC/C=C\C[C@@H]1[C@@H](/C=C/[C@@H](O)COc2cccc(Cl)c2)[C@H](O)C[C@@H]1O`, the Potency entry is “inactive”.
As for `CC(CC(c1ccccc1)c1ccccc1)NC(C)(C)C` (stereo not given), the Potency was 29.8 µM (active).
Take `CC1=C(/C=C/C(C)=C/C=C/C(C)=C/C(=O)Oc2c(C)c(C)c3c(c2C)CC[C@@](C)(CCC[C@H](C)CCC[C@H](C)CCCC(C)C)O3)C(C)(C)CCC1`: the Potency result is “inactive”.
For `Cc1cccc(C)c1N(CCCc1cccnc1)C(=O)C(C)N` (stereo not given) the value was “inactive”; for `O=C(NNCNNC(=O)c1ccncc1)c1ccncc1`, “inactive”.
Consider `CC(=O)[C@@]1(O)CC[C@H]2[C@@H]3C=C(Cl)C4=CC(=O)CC[C@]4(C)[C@H]3CC[C@@]21C`, for which the Potency is 23.7 µM (active).
As to `CCCCCCCCCCCCCCCCCCOP(=O)([O-])OC1CC[N+](C)(C)CC1`, the Potency was 14.6 µM (active).
Turning to `O=C(Nc1ccc(/C=C/c2ccc(NC(=O)c3cc(S(=O)(=O)O)c4cccnc4c3O)cc2S(=O)(=O)O)c(S(=O)(=O)O)c1)c1cc(S(=O)(=O)O)c2cccnc2c1O`, the Potency was 29.8 µM (active).

Source of the values: PubChem BioAssay (Tox21).
